# Source: PubChem BioAssay (NCI)
# About 79,000 compounds went through this panel and 15% of them were active in at least one assay; those are over-represented in the sample as a whole. Values without a mark were called inactive. Active and inactive are the calls of the source. Rule as the data show it: active = growth inhibition above about 70%; inactive = the rest. Where a SMILES comes first, the peptide text is derived from it. [ ]: non-standard residue; d: D form. Nva = CCC[CH](N)C(=O)O
# Legend:
# [1] = NCI Yeast Anticancer Drug Screen. Data for the rad50 strain (AID 155);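 also: 0% = growth of vehicle-only cultures of the same strain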; conditions: S. cerevisiae rad50 strain growth inhibition, active compounds read high
# In short: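 Genetically altered yeast (DNA repair pathway); compound treatment; growth inhibition vs vehicle ctrl.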
# [2] = NCI Yeast Anticancer Drug Screen. Data for the mec2-1 strain (AID 157); conditions: S. cerevisiae mec2-1 strain, active compounds read high
# In short: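 Compounds were applied to mec2-1 yeast cells. Their growth was then compared with that of vehicle-treated cultures to give growth inhibition.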
# [3] = NCI Yeast Anticancer Drug Screen. Data for the sgs1 mgt1 strain (AID 161);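 also: 0% = growth of cultures given vehicle only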; conditions: S. cerevisiae sgs1 mgt1 strain, active compounds read high
# In short: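 Compounds are added to genetically altered yeast, and growth is compared with cultures given vehicle alone to give percent inhibition.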
# [4] = NCI Yeast Anticancer Drug Screen. Data for the cln2 rad14 strain (AID 165);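 also: 0% = growth equal to vehicle treated cultures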; conditions: S. cerevisiae cln2 rad14 strain, active compounds read high
# In short: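 Strain: cln2 rad14 yeast, altered in cell cycle control and DNA damage repair. Read-out: growth inhibition vs vehicle.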
# [5] = NCI Yeast Anticancer Drug Screen. Data for the bub3 strain (AID 167); conditions: S. cerevisiae bub3 mutant strain, active compounds read high
# In short: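 Yeast carrying a defined mutation is treated with each compound, and growth is compared with that of vehicle-exposed cells to give inhibition.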
# [6] = NCI Yeast Anticancer Drug Screen. Data for the mlh1 rad18 strain (AID 175); conditions: S. cerevisiae mlh1 rad18 strain growth inhibition, active compounds read high
# In short: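 A repair-deficient yeast strain is exposed to test compound, and growth is scored relative to vehicle-treated controls.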
# [7] = at 5.0 µM (retest, dose inferred, filed as 0.5)
# [8] = at 50.0 µM (retest, dose inferred, filed as 5.0)
SMILES,"growth inhibition [1, 7]","growth inhibition [1, 8]",growth inhibition ([1]; at 50.0 µM),"growth inhibition [2, 7]","growth inhibition [2, 8]",growth inhibition ([2]; at 50.0 µM),"growth inhibition [3, 7]","growth inhibition [3, 8]",growth inhibition ([3]; at 50.0 µM),"growth inhibition [4, 7]","growth inhibition [4, 8]",growth inhibition ([4]; at 50.0 µM),"growth inhibition [5, 7]","growth inhibition [5, 8]",growth inhibition ([5]; at 50.0 µM),"growth inhibition [6, 7]","growth inhibition [6, 8]",growth inhibition ([6]; at 50.0 µM)
O=C1c2ccccc2C(=O)N1/N=C\c1ccccc1[N+](=O)[O-],1%,75% (active),89% (active),-2%,41%,4.9%,3%,96% (active),-3.8%,-5%,32%,-29.1%,-3%,85% (active),3.75%,-3%,93% (active),0.5%
Cc1cc(OCCl)ccc1[N+](=O)[O-],-2%,26%,30.4%,-2%,32%,25.6%,-16%,67%,39.1%,-1%,55%,15.6%,15%,58%,19.9%,1%,80% (active),74.8% (active)
Cc1ccc(Nc2nc3c(s2)C(=O)c2ccccc2C3=O)cc1,37%,97% (active),98.2% (active),61%,98% (active),98.8% (active),34%,98% (active),98.7% (active),3%,96% (active),97.8% (active),91% (active),97% (active),98.7% (active),61%,97% (active),97.7% (active)
CN1CCN(CCSC2Cc3cc(Cl)ccc3Sc3ccccc32)CC1 (configuration not stated),29%,29%,93% (active),5%,5%,91.8% (active),19%,19%,92% (active),1%,1%,91.6% (active),16%,16%,93.8% (active),29%,29%,92.5% (active)
CSCCOC(=O)c1cc(NC(=S)c2ccoc2C)ccc1Cl,13%,78% (active),82.5% (active),-8%,78% (active),68.9%,10%,85% (active),66.4%,14%,83% (active),67%,17%,88% (active),73.9% (active),-7%,85% (active),63%
CN(C)[C@H]1CC[C@H]2[C@@H]3CCC4C[C@@H](NC(=O)NC(Cc5ccccc5)c5nccs5)CC[C@]4(C)[C@H]3CC[C@]12C (some centres not stated),4%,4%,67.5%,-16%,-16%,63.9%,-11%,-11%,63.5%,-16%,-16%,47.9%,-17%,-17%,65.9%,-21%,-21%,59%
CCOP(=O)(CCC(=O)[C@@]1(O)CC[C@H]2[C@@H]3CCC4=CC(=O)CC[C@]4(C)[C@H]3CC[C@@]21C)OCC,0%,2%,33.9%,1%,5%,5.55%,3%,16%,72.8% (active),-1%,2%,59.4%,-2%,-3%,29.8%,-4%,7%,39.1%
COc1cc(OC)cc(C2SCC(=O)N2c2nncs2)c1 (configuration not stated),2%,2%,20.2%,-5%,-3%,97% (active),0%,2%,55.5%,-2%,2%,98.8% (active),1%,13%,98.6% (active),0%,4%,96.8% (active)
CCCC(N)C(=O)NC(C(=O)O)C(C)C (configuration not stated) (H-[Nva]-Val-OH; configuration not given here),-2%,-11%,38.1%,-2%,-3%,51.9%,1%,-5%,17.1%,1%,-5%,86% (active),2%,-3%,62%,-2%,-9%,8.4%
O=C(O)C1OC(Oc2ccc3oc4ccccc4c(=O)c3c2)C(O)C(O)C1O (configuration not stated),-23%,91% (active),48.8%,3%,33%,40.2%,-1%,48%,30.8%,4%,15%,56.5%,10%,64%,47.1%,7%,39%,57.9%
C=CCNCCC1CCCCCC1,7%,97% (active),96.6% (active),6%,97% (active),97.5% (active),7%,98% (active),49.1%,5%,96% (active),8.8%,7%,97% (active),97.7% (active),4%,97% (active),96.5% (active)
CC(=O)OC1=CC2(OC(C)=O)CC(C)(C)C1C1C(=O)C=CC(=O)C12 (configuration not stated),8%,14%,53.1%,-8%,10%,65.3%,0%,13%,68.2%,3%,-10%,33.9%,4%,14%,73.8% (active),5%,21%,17.1%
COC1C(=[N+]=[N-])C(=O)NC(=O)N1C1OC(COC(c2ccccc2)(c2ccccc2)c2ccccc2)C(O)C1O (configuration not stated),63%,63%,69.5%,10%,10%,80.7% (active),18%,18%,66.8%,14%,14%,77.2% (active),13%,13%,60.2%,15%,15%,66.6%
O=C(O)C1C(=O)OC2CCCCC21 (configuration not stated),0%,-4%,3.25%,1%,1%,-6.45%,1%,0%,0.45%,-3%,1%,69.4%,0%,-3%,-0.95%,-2%,-3%,-2.4%
CCCCN(CCCC)c1ccc2c(c1)C(O)c1ccccc1-2 (configuration not stated),6%,81% (active),76.5% (active),2%,74% (active),59.2%,4%,78% (active),88.1% (active),5%,85% (active),74.8% (active),0%,77% (active),82% (active),15%,72% (active),85.2% (active)
O=C(CBr)N1c2ccccc2S(=O)(=O)c2ccc3ccccc3c21,36%,97% (active),79.5% (active),49%,98% (active),87% (active),66%,98% (active),81.2% (active),36%,96% (active),64.5%,79% (active),97% (active),76.5% (active),79% (active),97% (active),89.8% (active)
O=C1C=C/C(=C(/c2ccc(O)c(O)c2)c2ccccc2S(=O)(=O)O)C=C1O,1%,0%,11.8%,2%,-25%,-0.5%,-2%,2%,5.3%,5%,-2%,15.9%,-40%,-3%,-1.5%,2%,4%,1.75%
CN(C)C(C)(C)CCNc1c2ccccc2nc2cccc([N+](=O)[O-])c12,96% (active),97% (active),96% (active),98% (active),100% (active),94.6% (active),98% (active),99% (active),96.7% (active),98% (active),99% (active),94.5% (active),96% (active),99% (active),97.2% (active),98% (active),100% (active),98% (active)
O=C(Oc1cc([N+](=O)[O-])ccc1Cl)Oc1cc([N+](=O)[O-])ccc1Cl,-6%,97% (active),97.5% (active),0%,99% (active),99.5% (active),-7%,99% (active),98.6% (active),0%,98% (active),97.9% (active),-9%,98% (active),98.8% (active),-5%,98% (active),98.6% (active)
